Each structure is given as a SMILES string.

The target in this experiment is AMP-activated protein kinase, AMPK (Homo sapiens) (UniProt P54646+O43741+P54619+Q9UGJ0+Q9Y478+Q13131+Q9UGI9). The experiment is described as follows: AMP-dependent Kinase enzyme assay. An in vitro enzyme assay that detects ADP turnover that is directly proportional to AMPK activity. This uses naive AMPK that is activated during the assay with MK-8722. The class given is functional. On the set-up: scale not given: direction of the effect not stated beside the values. Particulars: 30 µM.
With `COCc1ccccc1C(=O)OCc1noc(C)n1`, the Percent Effect was 6.88%. Turning to `Cc1ccc(CN(CCN(C)C)Cc2c(C)nc3sccn23)o1`, the Percent Effect amounted to 14.3%. Next, `COc1ccc(C2CN(c3cc(C)ncn3)CCN2C(C)=O)cc1` (centres undefined): 21.4%. For the compound `COC(=O)c1ncccc1N1CCN(C(=O)CN2CCOCC2)CC1`, the Percent Effect was determined as 5.94%. Turning to `Cc1ccnc(C2CCN(CCCOc3ccccc3F)C2)n1` (centres undefined), the Percent Effect stood at 6.41%.

Turning to `CCCN1CCC(N2CCC(Cn3cc(CC(C)O)nn3)CC2)CC1` (centres undefined), the Percent Effect is -7.12%. As to `COc1cccc(CCn2ccnc2-c2cn(C3CCNCC3)nn2)c1`, the Percent Effect was -20.9%. Turning to `Cc1cccc(Nc2noc3c2CN(C(=O)c2ccn(C)n2)CC3)c1C`, the Percent Effect amounted to 3.74%. To `N#Cc1c(N)nc2c(c1-c1c[nH]nc1C1CCCCC1)CNCC2` belongs 17.6%. Next, `CCc1oc(C(=O)OC)cc1Cn1cccc(C(F)(F)F)c1=O`: 6.73%; `Cc1cc(NC(C)c2csc(C)n2)n2nc(C)c(C)c2n1` (centres undefined): 10%. Turning to `CCC(c1ccccc1)S(=O)(=O)CCO` (centres undefined), the Percent Effect was found to be 0.669%. Next, `Cc1cc(N2CCCC(N(C)C)C2)n2nccc2n1` (centres undefined): 1.81%. Next, `CCOc1ccc(Cl)cc1CCNC(=O)Cn1ccccc1=O`: 16.7%; `NS(=O)(=O)c1ccc(N2CCN(CCCc3cn[nH]c3)CC2)cc1`: -5.73%. For `CC(C)COc1cncc(N(C)C2CCN(c3ncccn3)CC2)n1`, the Percent Effect was 7.4%. To `CN(CC(=O)NCC1CCCCC1)S(=O)(=O)c1cccnc1` belongs -4.46%; to `Cc1ccc(-c2nc(CC3CCN(C)CC3)no2)cc1N1CCNC1=O`, 11.1%; to `O=C(NCC1CCOC1)c1cc(-c2ccc(Cl)cc2)n[nH]1` (centres undefined), 1%. With `O=C(c1ccc(Cl)s1)N1CCCn2nc(CN3CC[C@H](F)C3)cc2C1`, the Percent Effect was 3.24%. To `Cc1ccc(N2CCCC(N(C)c3nn4cc(C)nc4s3)C2)nn1` (centres undefined) belongs 33%; to `CC(C)COc1cncc(N2CCCN(CC(F)(F)F)CC2)n1`, 3.81%. On to `CCOc1ccccc1CN(C)C(C)c1nc(-c2cccnc2)no1` (centres undefined), for which the Percent Effect worked out at 1.83%.

Regarding `O=C(NCCC1CN(C2CCCC2)CCO1)c1cc(=O)[nH]c(=O)[nH]1` (centres undefined), the Percent Effect is -0.888%. On to `Cc1cc(NCCc2nc(C)cs2)nc(-c2cccnc2)n1`, for which the Percent Effect came to 5.81%.

Turning to `CN(CC(O)C(F)(F)F)C(=O)Nc1cccc(C(F)F)c1` (centres undefined), the Percent Effect is -0.316%. With `Cc1nn(C)c(C)c1C1COCCN1C(=O)NC1CC1` (centres undefined), the Percent Effect was -1.36%. Regarding `Cc1ccc(N2CC[C@@]3(O)CCN(S(C)(=O)=O)C[C@H]3C2)nn1`, the Percent Effect is 0.414%. Next, `COc1ccc(NC(=O)N2CCOCC(CN(C)C)C2)c(C)c1` (centres undefined): 1.75%; `O=C(c1cccc2ccnn12)N1CCC[C@H]1CN1CCCC1`: -0.374%. Regarding `Cc1ccc(CN(C)C(=O)CNC(C)(C)c2noc(C(C)(C)C)n2)o1`, the Percent Effect was -1.82%.

As to `COc1c(C)cnc(CN2CCCC2c2noc(C)n2)c1C` (centres undefined), the Percent Effect is -12%. Next, `CCC(C)c1csc(NC(=O)c2sc(-c3nnc[nH]3)nc2C)n1` (centres undefined): 12.2%; `CC(C)(C)C(=O)NCCc1cc(N2CCOCC2)nc(NC2CC2)n1`: 17.4%; `CCOC(=O)N(C)CC(=O)NCCc1coc(-c2ccc(C)cc2)n1`: -1.7%. Next, `CN(CCOc1ccccc1)C(=O)Nc1cccn(C)c1=O`: -59.2%; `Cc1cc(C(=O)N2C[C@@H](CN(C)CCN(C)C)[C@@H](CO)C2)nc(C)n1`: -14.8%.

In the case of `Cc1ccc(NC(=O)NCCn2cnc(C)c(C)c2=O)cc1F`, the Percent Effect worked out at 1.89%. For the compound `CC(NCC(=O)N1CCc2sccc2C1)c1ccccc1F` (centres undefined), the Percent Effect was 10.8%.

The values are drawn from ChEMBL document CHEMBL3988442, “University of Dundee, Small-Polar-MMV Screening Library” (2021).
